Only some compounds are listed: those with a hit (about 12% of all), similar ones and a draw of the others.
WT yeast gro inh: growth inhibition of WT strain, primary screen, mitochondrial fusion inhibitor project, WT and mutant strains, chemical genetic. mitochondrial fusion phenotypic screen. inhibition, % at 10 µM. actives 2.1% (n = 190,000); in the data active = inhibition above about 58%; tested in S. cerevisiae
Insulin prom up: insulin promoter activators in MIN6 cells, imaging, high-content screening, mouse beta cells; MIN6 insulin promoter-GFP reporter; active compounds read high; z-score at 5 µM; actives 0.3% (n = 190,000);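 active = z-score above 3 at 5 µM with at least 500 cells counted in the well; inconclusive = wells under 500 cells, flagged as cytotoxic or low count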
KCC2 mod: KCC2 cotransporter modulators, thallium flux, primary screen, cell-based, HEK293 KCC2, FluoZin-2 fluorescence, MLSMR; Solute carrier family 12 member 5 (Homo sapiens), Q9H2X9; KCC2 cells, thallium flux FluoZin-2 fluorescence; B-score of Tl+ flux slope (higher = more flux/activation; lower = inhibition) at 10 µM; actives 2.2% (n = 190,000);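 active = thallium flux slope and its plate-corrected score both differing from the plate sample mean at a set confidence after two filtering rounds, in either direction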;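 note: slope of fluorescence scaled to starting intensity during 10 to 20 s after thallium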
Target sequence (Q9H2X9 whole entry, looked up): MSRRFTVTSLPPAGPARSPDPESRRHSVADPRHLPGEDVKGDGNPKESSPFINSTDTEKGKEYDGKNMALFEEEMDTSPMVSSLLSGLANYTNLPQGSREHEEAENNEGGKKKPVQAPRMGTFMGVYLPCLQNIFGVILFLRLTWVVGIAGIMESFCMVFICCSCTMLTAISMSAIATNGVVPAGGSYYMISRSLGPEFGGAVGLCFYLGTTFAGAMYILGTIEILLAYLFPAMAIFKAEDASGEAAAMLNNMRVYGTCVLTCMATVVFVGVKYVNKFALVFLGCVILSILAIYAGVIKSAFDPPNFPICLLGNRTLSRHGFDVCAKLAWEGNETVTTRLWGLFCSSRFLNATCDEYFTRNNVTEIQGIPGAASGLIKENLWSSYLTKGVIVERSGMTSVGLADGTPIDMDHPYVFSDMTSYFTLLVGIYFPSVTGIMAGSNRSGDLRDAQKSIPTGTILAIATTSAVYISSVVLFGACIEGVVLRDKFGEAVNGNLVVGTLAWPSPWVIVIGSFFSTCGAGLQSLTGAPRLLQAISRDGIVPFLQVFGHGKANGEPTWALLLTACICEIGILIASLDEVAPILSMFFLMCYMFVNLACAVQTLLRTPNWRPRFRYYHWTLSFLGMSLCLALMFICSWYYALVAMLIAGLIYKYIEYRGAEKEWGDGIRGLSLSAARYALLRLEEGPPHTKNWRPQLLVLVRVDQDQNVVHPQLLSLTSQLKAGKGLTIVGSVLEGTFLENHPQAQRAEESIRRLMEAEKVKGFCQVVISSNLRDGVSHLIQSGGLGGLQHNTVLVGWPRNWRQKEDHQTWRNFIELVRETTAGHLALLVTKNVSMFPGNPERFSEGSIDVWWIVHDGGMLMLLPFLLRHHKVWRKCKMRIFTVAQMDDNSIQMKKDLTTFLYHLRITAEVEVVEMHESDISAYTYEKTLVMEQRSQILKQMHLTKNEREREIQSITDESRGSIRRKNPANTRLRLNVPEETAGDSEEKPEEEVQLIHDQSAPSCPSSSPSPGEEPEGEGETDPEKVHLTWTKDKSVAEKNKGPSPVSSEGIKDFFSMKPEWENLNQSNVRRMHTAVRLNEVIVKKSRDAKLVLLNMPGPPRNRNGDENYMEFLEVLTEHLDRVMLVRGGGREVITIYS
INS promoter inh: inhibitors of insulin promoter-driven GFP, primary screen, imaging, TRM-6 cells (human fetal islet line), eGFP reporter, cell count; reporter expression induced with tamoxifen; inhibition, % at 2 µM; actives 0.9% (n = 130,000); AID 1273, 2008;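 active = inhibition above the mean plus 3 SD, with well images judged a real hit on visual review, cut at about 60% in these data, passing the limit was not always enough; inconclusive = inhibition over the cutoff but images rejected on review; inactive = inhibition not above the cutoff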
ROMK mod: ROMK potassium channel modulators, primary screen, cell-based, thallium flux, MLSMR library; ATP-sensitive inward rectifier potassium channel 1 (Homo sapiens), P48048; Tet-inducible ROMK, thallium flux fluorescence; actives lie on both sides; B-score at 10 µM; actives 2% (n = 130,000);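 active = signal ratio slope over the read window, or its plate-corrected B-score, at least 3 SD from the plate mean, either direction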;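 note: B-score of the F/F0 ratio slope over 7 to 12 s after thallium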
Lmaj promast: Leishmania major promastigote growth inhibition, primary screen; Leishmania major promastigotes, resazurin fluorescence viability; inhibition, % at 10 µM; actives 9% (n = 200,000); in the data active = inhibition above about 50%;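 note: promastigotes grown with compound for 44 hours at 28 °C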
Active calls of the source: *; ? = inconclusive; · = no result given.

SMILES | WT yeast gro inh | Insulin prom up | KCC2 mod | INS promoter inh | ROMK mod | Lmaj promast
COC(=O)c1ccc(-c2noc(CN(Cc3ccncc3)CC3CCCO3)n2)cc1 (stereo not drawn) | 2 | 0.46 | -0.34 | -27 | · | 71*
CCN1CCCC1CNS(=O)(=O)c1ccc(Cl)c(C(F)(F)F)c1 (stereo not drawn) | -7 | 0.38 | -0.1 | · | -2.2 | 81*
Cc1nccn1-c1cc(C(C)C)c(C#N)c2nc3ccccc3n12 | · | · | · | · | 0.78 | ·
COc1cc2c(cc1OC)CN(C(=O)c1ccc(S(=O)(=O)N(C)c3ccccc3)cc1)CC2 | 3 | -0.51 | -0.25 | · | -1.4 | 99*
COc1cc2cc(C(c3nnnn3C3CCCC3)N3CCc4ccccc43)c(=O)[nH]c2cc1OC (stereo not drawn) | 13 | -1.2 | · | 14 | -0.0064 | -4
COC(=O)c1ccc(NC(=O)c2ccc(CN3CCOCC3)cc2)cc1 | -4 | -0.84 | · | 15 | · | 33
CCOc1ccccc1-c1nc(-c2cc3ccc(C)cc3[nH]c2=O)no1 | 27 | · | 0.74 | -53 | 1 | 69*
CCOC(=O)C1CCN(Cc2ccc(F)cc2)CC1 | -3 | · | 0.058 | 28 | · | 89*
O=C(NC(=S)Nc1ccc(N2CCCCC2)cc1)c1ccco1 | 11 | · | 72* | -10 | · | 15
CN(C)/C=C1\N=C(c2ccc(Cl)cc2Cl)OC1=O | -6 | 0.13 | · | 23 | -1.4 | -6
CC(C)(C)c1ccc(OC(=O)c2ccc3nsnc3c2)cc1 | 73* | · | · | · | -0.34 | -2
O=C(CN1C(=O)/C(=C2\SC(=S)N(C3CCS(=O)(=O)C3)C2=O)c2ccccc21)Nc1ccc(F)cc1 (stereo not drawn) | · | · | 0.72 | · | -0.85 | ·
Cc1nn(C)cc1C(C(=O)NC1CCCCC1)N(C(=O)Cc1cccs1)c1ccc(Cl)cc1 (stereo not drawn) | 9 | 0 | -1.3 | -25 | 0.027 | 85*
O=C(/C=C/Nc1ccc(F)c(F)c1)c1cccs1 | 5 | -0.13 | -1.1 | · | · | -5
CCS(=O)(=O)c1c([N+](=O)[O-])ncn1C | -10 | 0.45 | 0.32 | -54 | -0.0059 | 48
O=C(COC(=O)c1ccccc1F)c1ccc(-n2nncc2-c2ccco2)cc1 | 21 | -1.2 | 0.45 | · | · | -10
COCCn1cnc2c1c(=O)n(CC(=O)OCC(=O)NCCCc1ccccc1)c(=O)n2Cc1ccccc1 | -10 | 1.6 | -1.9 | -33 | -0.056 | 51*
O=C(Nc1nnc(-c2ccccc2)o1)c1cc(Cl)sc1Cl | 60 | 0.43 | 60* | 4 | 2.3* | 2
CCN1CCN(CCOc2ccc(Cl)cc2)CC1 | -2 | -1.3 | 0.19 | · | 0.11 | 78*
Cc1ccc(C)n1-c1ccc(C(=O)Nc2ccccc2F)cc1 | -4 | -1 | -1.4 | -73 | -0.28 | 4
COc1ccc(N=C2C(=Nc3ccc(OC)cc3)N(c3ccc(OC)cc3)C(=S)N2c2ccccc2)cc1 | 6 | 0.35 | -0.4 | 3 | -0.75 | 19
Cc1cc(NC2CCCCC2)nc2ccccc12 | 34 | -0.77 | · | · | 0.56 | 84*
CCCCOn1c(C)c(C(=O)OCC)c2c3nonc3ccc21 | · | · | -3.5* | 43 | · | 6
O=C(O)CN1C(=O)/C(=C/C=C/c2ccccc2)SC1=S | 7 | 0.14 | -0.34 | -31 | 0.78 | -11
c1cc2ccc3ccc(CN4CCOCC4)c4ccc(c1)c2c34 | 4 | -0.55 | -0.45 | 41 | · | 4
SMILES | WT yeast gro inh | Insulin prom up | KCC2 mod | INS promoter inh | ROMK mod | Lmaj promast
Fc1cccc(CN2CCN(Cc3nc(CCc4ccccc4)no3)CC2)c1 | -1 | -0.16 | -0.29 | · | · | 79*
CN(C)C=NC(=O)c1cc(C(=O)c2ccccc2)c[nH]1 | -4 | 0.15 | 0.59 | · | 0.35 | 0
Cc1cc(Nc2ccccc2)n(-c2nc3ccccc3[nH]2)n1 | 70 | -1.6 | 3.3* | · | · | 10
CCCOc1ccc(NC(=O)CC2C(=O)N(CC)C(=S)N2CCCN2CCN(Cc3ccccc3)CC2)cc1 (stereo not drawn) | 24 | -1.2 | -0.6 | -67 | -0.4 | 99*
Cc1cc(NC(=O)Cc2cn3ccsc3n2)n(-c2ccccc2)n1 | 0 | · | 2 | 57 | · | -3
CON(c1nc(N(C)C)nc(N(C)C)n1)S(=O)(=O)c1ccccc1Cl | · | · | -0.26 | -29 | · | 65*
O=c1c(Cl)c(NCc2ccccc2Cl)cnn1C12CC3CC(CC(C3)C1)C2 | 35 | 0.75 | -0.65 | 44 | 0.37 | 84*
C/C(=C\c1ccccc1)CN1CCC(C(=O)N2CCC(C)CC2)CC1 | -1 | -0.62 | -1.1 | -46 | · | 93*
O=C1CCCC2(O)C1C(c1cccc(Br)c1)NC(=O)N2Cc1ccccc1 (stereo not drawn) | -10 | 1.5 | 0.54 | · | · | 2
Cc1ccc(OCC(=O)NC(=S)Nc2cccc(NC(=O)c3ccccc3)c2)cc1 | 4 | · | 0.89 | 28 | 0.14 | 2
FC(F)(F)c1cccc(NC(=S)N(CCCN2CCCC2)Cc2cccn2Cc2ccc(Cl)cc2)c1 | 95 | -2 | 0.57 | -147 | · | 100*
COc1ccc2c(-c3cc4ccc(OCc5ccc(F)cc5)cc4oc3=O)cc(=O)oc2c1 | -4 | -0.09 | 0.29 | 26 | · | 52*
COc1ccccc1Nc1nc(N)nc(CSCCO)n1 | -8 | -0.2 | -0.19 | -25 | · | 10
N#Cc1ccsc1NC(=O)CN1CCN(S(=O)(=O)c2ccc3ccccc3c2)CC1 | 6 | -0.01 | -1.1 | -30 | -1.3 | 65*
CN(CCC#N)C(=O)CSc1ncnc2sc(-c3ccccc3)cc12 | 3 | 0.25 | 0.56 | · | · | -1
COc1cc(NC(=S)N2CCCCC2C)c(OC)cc1Cl (stereo not drawn) | 5 | -0.05 | -0.55 | · | -0.71 | 0
Cc1ccc(S(=O)(=O)N/N=C/c2cccn2-c2ccc(Cl)cc2)cc1 | -3 | · | -1.2 | · | -0.002 | 1
COc1ccc2c(c1)-c1nc(/N=C/c3c(O)ccc4ccccc34)sc1CC2 | 15 | · | -0.017 | 69 | · | 81*
Cn1c(C(=O)OC(C(=O)NC2CCCCC2)c2ccncc2)cc2sccc21 (stereo not drawn) | -2 | -1 | -2.5 | -23 | · | 5
COc1cc(/C=N/NC(=O)CCn2nc(C)cc2C)ccc1O | · | -0.53 | 0.42 | · | · | ·
O=C(Nc1nnc(-c2ccccc2Cl)o1)c1ccc(S(=O)(=O)N2CCCCCC2)cc1 | 4 | -0.67 | 8.5* | -400 | · | 99*

Compound activity from PubChem BioAssay.
